Only some compounds are listed: those with a hit (about 4.6% of all), similar ones and a draw of the others.
TIM10 inh: growth inhibitors of isogenic TIM10 control yeast, primary screen, counter-screen for tim10-1 yeast inhibitor project, luminescence, uHTS. hit rate 1.4% among 330,000. S. cerevisiae TIM10 strain growth, BacTiter-Glo luminescence, 24 h. inhibition, % at 10 µM;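 active = inhibition of 40% or more at the single tested concentration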;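 note: wild-type TIM10 isogenic control strain grown at permissive 25 °C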
tim23-1 inh: growth inhibitors of tim23-1 mutant yeast, primary screen, luminescence, uHTS; inhibition, % at 20 µM; hit rate 1.3% among 330,000; S. cerevisiae tim23-1 growth, BacTiter-Glo luminescence, 24 h;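 active = growth inhibition of the mutant yeast at or above 50%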;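 note: temperature-sensitive mutant grown at 25 °C; plate controls were DMSO-treated mutant yeast for no effect and medium wells lacking yeast for full effect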
PfHsp90 yeast 2: growth inhibition of PfHsp90-expressing yeast, primary screen, antimalarial PfHsp90 inhibitor project, S. cerevisiae, BacTiter-Glo luminescence, single point, set 2; BacTiter-Glo ATP, 48 h; yeast lacking PDR1 and PDR3 efflux regulators; inhibition, % at 9.4 µM; hit rate 0.32% among 310,000; AID 504621, 2011;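 active = every replicate shows inhibition above about 80%, whatever the replicate mean, limit read from the data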;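 note: 0% = DMSO neutral controls and 100% = 20 µM radicicol positive controls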
tim10-1 inh: growth inhibitors of tim10-1 mutant yeast, primary screen, luminescence, uHTS; inhibition, % at 20 µM; AID 463190, 2010; hit rate 2.2% among 330,000; S. cerevisiae tim10-1 ts strain growth, BacTiter-Glo, 24 h;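 active = inhibition of at least 40%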;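 note: mutant grown at 25 °C; 0% = DMSO wells with yeast and 100% = wells holding no yeast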
NALP3 yeast inh: NALP3 inflammasome inhibitors in reconstituted yeast, primary screen, luminescence, uHTS. Yeast reconstituted NLRP3/ASC/caspase-1, beta-gal luminescence, 24 h. inhibition, % at 10 µM. hit rate 0.39% among 330,000;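 active = inhibition of 50% or more; inactive = inhibition below 50%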;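 note: plate controls were induced DMSO wells for no effect and uninduced yeast grown without galactose for full effect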
SKKanGAS inh: S. pyogenes SKKanGAS growth inhibitors in kanamycin, primary screen, streptokinase expression inhibitor project, SKKanGAS strain, BacTiter-Glo luminescence. 6 h. inhibition, % at 7.5 µM. hit rate 1.3% among 300,000;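 active = mean replicate score, as percent of positive control median, at least 50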;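 note: strain carries kanamycin resistance gene driven by streptokinase promoter and grows in 40 µg/ml kanamycin; loss of luminescence reflects streptokinase promoter inhibition or plain growth inhibition; 0% = median of DMSO wells and 100% = positive control at its reference dose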
tim10-1 confirm: growth inhibitors of tim10-1 mutant yeast, confirmation, single concentration, luminescence, S. cerevisiae; shares compounds with tim10-1 inh; S. cerevisiae tim10-1 ts strain growth, BacTiter-Glo, 24 h; inhibition, % at 20 µM; hit rate 56% among 7,400; AID 463213, 2010;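 active = inhibition of yeast growth at or above a set limit in either of two repeat tests at 20 µM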;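 note: tim10-1 mutant grown at permissive 25 °C to find synthetic lethal compounds; 0% = DMSO yeast wells and 100% = medium wells without yeast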
tim10 confirm: growth inhibitors of wild-type TIM10 yeast, confirmation, counter-screen for tim10-1 synthetic lethality project, single concentration, luminescence, S. cerevisiae. shares compounds with TIM10 inh. S. cerevisiae tim10 strain growth, BacTiter-Glo luminescence, 24 h. inhibition, % at 10 µM. hit rate 63% among 4,600. AID 463215, 2010;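 active = inhibition of yeast growth at or above a set limit in either of two replicates at 10 µM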;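 note: this counterscreen used the strain with wild-type TIM10; 0% = yeast with DMSO and 100% = medium wells lacking yeast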
tim23-1 conf: tim23-1 mutant yeast growth inhibitors, confirmation, luminescence, single concentration | shares compounds with tim23-1 inh | S. cerevisiae tim23-1 growth, BacTiter-Glo luminescence, 24 h | inhibition, % at 20 µM | hit rate 83% among 4,400;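 active = inhibition above about 39% in either of two replicate wells at 20 µM, limit read from the data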;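 note: temperature-sensitive tim23-1 mutant grown at 25 °C; 0% = DMSO wells with yeast and 100% = medium wells without yeast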
An asterisk follows results filed as active; nt = not tested or not shown.

SMILES	TIM10 inh	tim23-1 inh	PfHsp90 yeast 2	tim10-1 inh	NALP3 yeast inh	SKKanGAS inh	tim10-1 confirm	tim23-1 conf	others
COc1ccc(-n2cnnc2SCC(=O)Nc2ccccc2F)cc1	14.7	13.8	3.1	8.5	9.7	-3.4	nt	nt
COc1cnc(-c2ccccn2)nc1Sc1cccc(Cl)c1	30.6	63.1*	-22.8	43.7*	33.1	66.6*	28.2	55.0*
O=C(Cn1nc(Cl)nc1Cl)c1cc2ccccc2oc1=O	57.0*	71.9*	11.3	59.3*	-29.2	4.5	52.9*	68.9*	tim10 confirm=43.5*
Cn1c(=O)cc(OCC(=O)NCc2cccs2)c2ccccc21	-12.8	4.9	-9.8	8.8	-4.5	-10.9	nt	nt
COc1cccc(N=Cc2nc(-c3ccccc3)oc2OC(C)=O)c1	43.8*	73.5*	-5.5	64.5*	0.7	2.5	50.9*	70.1*	tim10 confirm=34.2*
Clc1cccc(Cl)c1Cn1cnc2c(N3CCCCCC3)ncnc21	41.1*	50.1*	-2.4	44.0*	7.0	21.5	29.3	47.2*	tim10 confirm=27.6*
O=C(COC(=O)c1cc([N+](=O)[O-])ccc1N1CCOCC1)Nc1ccc(Cl)cc1	-20.7	-52.8	-24.5	-15.8	19.9	17.1	nt	nt
Cc1ccc(NC(=O)c2ncn(CC(=O)NCc3ccc4c(c3)OCO4)n2)cc1C	-0.3	15.6	3.0	4.5	nt	nt	nt	nt
COc1cccc(/C=C2\SC(=S)N(CCCC(=O)N3CCCCC3CCO)C2=O)c1 (stereo not given)	18.9	52.5*	-40.0	49.6*	10.1	-3.7	20.1	54.9*
O=C(COc1ccc(Cl)cc1Br)NC(=O)NC1CCCC1	14.6	51.7*	nt	51.1*	27.9	nt	38.5*	62.8*
O=[N+]([O-])c1ccc(Nc2c3ccccc3nc3ccccc23)cc1	48.6*	73.4*	-10.5	63.3*	19.2	18.3	53.6*	68.2*	tim10 confirm=49.6*
Cc1noc(-c2ccc(Cl)cc2)c1C(=O)O/N=C(\N)c1ccc(C(C)(C)C)cc1	75.7*	71.3*	-44.3	44.6*	11.0	7.6	12.4	58.0*	tim10 confirm=84.5*
Cc1ccc(S(=O)(=O)Nc2ccc(Br)cc2/C=N/n2cnnc2)cc1	26.5	76.6*	-6.6	41.4*	34.9	7.7	35.1*	72.0*
Cc1nn(C(C)C(=O)N2CCCCC2)c(=O)c2c1sc1ccccc12 (stereo not given)	17.5	11.7	-9.2	13.9	13.2	-8.8	nt	nt
Cn1cccc1-c1cc(C(=O)N/N=C/c2ccccc2Cl)[nH]n1	3.6	5.7	15.4	1.5	14.1	5.5	nt	nt
Cn1c(=O)c2c(ncn2CC(=O)OCC(=O)NNC(=O)c2ccc(Cl)cc2)n(C)c1=O	-2.3	0.1	-35.0	-12.0	22.6	nt	nt	nt
N#C/C(=C\c1ccc(Cl)cc1)c1nc2ccccc2o1	31.1	75.8*	-99.7	51.1*	19.9	-6.0	49.2*	75.3*
COc1ccc(-c2csc(NC(=O)CSC(C)C(=O)Nc3cc(C)on3)n2)cc1OC (stereo not given)	8.2	-10.1	5.4	-3.9	10.5	nt	nt	nt
CCOC(=O)c1sc2nc(NC(=O)C(C)(C)C)sc2c1C	41.3*	62.8*	0.0	55.3*	36.9	7.5	30.8*	57.5*	tim10 confirm=44.2*
Cn1c(=O)c(=O)n(C)c2cc(S(=O)(=O)CCC(=O)Nc3ccc(C(F)(F)F)cc3)ccc21	11.8	7.0	19.2	-1.5	0.0	-9.8	nt	nt
N/C(=N\OC(=O)c1cc(Cl)ccc1Cl)c1ccncc1	9.3	14.2	-7.5	26.6	-13.8	8.4	nt	nt

From PubChem
